Experimental findings from PubChem BioAssay (NCI) are described below.

Some test systems named below: NCI-H23 lung; NCI-H226 lung; NCI-H322M lung; HOP-62 NSCLC; NCI-H460 lung; HOP-92 NSCLC; NCI-H522 lung; A549/ATCC NSCLC; 786-0 renal; COLO 205 colon; DU-145 prostate; K-562 leukemia; MALME-3M melanoma; MDA-MB-231 breast; RXF 393 renal; SF-268 CNS; SF-295 CNS; SF-539 CNS; UACC-257 melanoma; M14 melanoma.
What all share (experiment): NCI-60 one-dose screen, 48 h (100 = growth as untreated, 0 = no growth, -100 = all killed)
Holding throughout (settings): 10 µM unless noted

The structures appear in SMILES notation. Compounds without any hit were thinned out: in the full panel of roughly 83,000, 20% have a hit.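 Note: values are percent growth. 100 is the growth of untreated cells, values between 100 and 0 indicate rising inhibition; between -100 and 0 indicates cell death.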 Values without a mark were called inactive. Calls of active or inactive are those of the source. How the source made its calls: active means growth percent below 10; inactive means the rest.

Turning to `NS(=O)(=O)c1cccc(Nc2nc(SCC(=O)c3ccc(Cl)cc3)nc3c2CCC3)c1`, the growth in the experiment on NCI-H23 lung is 75.1%; in the experiment with NCI-H226 lung, 87.7%; in the experiment with NCI-H322M lung, 97.1%; in the experiment with HOP-62 NSCLC, 76.3%; in the experiment with NCI-H460 lung it was 97.6%; with HOP-92 NSCLC it was 63.3%. Also, the growth with NCI-H522 lung was 95.6%; with A549/ATCC NSCLC, 91.7%; in the experiment on 786-0 renal, 82.5%; in the experiment on COLO 205 colon, 109%; with DU-145 prostate, 97.6%; in the experiment with K-562 leukemia, 90.2%. For the same compound, the growth with MALME-3M melanoma is 96.4%; with MDA-MB-231 breast, 92.5%; in the experiment with RXF 393 renal, 82.2%; with SF-268 CNS it was 82.8%; in the experiment on SF-295 CNS, 93.1%; with SF-539 CNS, 88.3%. Besides, the growth is 104% in the experiment on UACC-257 melanoma and 101% in the experiment on M14 melanoma.
Turning to `Fc1cccc(Cl)c1/C=N/Nc1nc(N/N=C/c2c(F)cccc2Cl)nc(N2CCCCC2)n1`, the growth with NCI-H23 lung is 44.8%; in the experiment on NCI-H226 lung, 53.9%; in the experiment with NCI-H322M lung, 35.8%; in the experiment with HOP-62 NSCLC it was 25.9%; in the experiment with NCI-H460 lung it was 19.9%; in the experiment on HOP-92 NSCLC, -1.32% (active). For the same compound, the growth in the experiment on NCI-H522 lung is 10.4%; with A549/ATCC NSCLC it was 21.6%; in the experiment with 786-0 renal, 28.3%; in the experiment with COLO 205 colon, -16.7% (active); with DU-145 prostate, 61%; with K-562 leukemia, 32.3%. Moreover, the growth is -4.19% (active) in the experiment with MALME-3M melanoma; 42.1% in the experiment with MDA-MB-231 breast; -3.38% (active) in the experiment on RXF 393 renal; 36.7% in the experiment on SF-268 CNS; 2.57% (active) in the experiment on SF-295 CNS; 56.3% with SF-539 CNS. Moreover, the growth was 11.7% in the experiment on UACC-257 melanoma and 11.9% in the experiment on M14 melanoma.
With `N#Cc1c(-c2cccs2)cc(-c2cnccn2)nc1SCC(=O)N/N=C/c1ccccc1`, the growth with NCI-H23 lung was 40.8%; in the experiment with NCI-H226 lung, 50.8%; in the experiment with NCI-H322M lung it was 63.5%; in the experiment with HOP-62 NSCLC, 31.1%; in the experiment on NCI-H460 lung, 17%; in the experiment on HOP-92 NSCLC, 42.3%. The growth in the experiment on NCI-H522 lung was 67.3%; with A549/ATCC NSCLC it was 46.8%; with 786-0 renal, 17.9%; with COLO 205 colon it was 66.2%; in the experiment on DU-145 prostate, 14%; in the experiment on K-562 leukemia, 46.5%. The growth in the experiment with MALME-3M melanoma was 4.87% (active); in the experiment with MDA-MB-231 breast, 46.5%; in the experiment on RXF 393 renal, -16.4% (active); in the experiment on SF-268 CNS, 56.4%; with SF-295 CNS it was 60.9%; in the experiment on SF-539 CNS it was 56.1%. Also, the values for the growth in the experiment on UACC-257 melanoma and in the experiment with M14 melanoma were 68.2% and 37%, respectively.
As for `O=C(COc1ccc(/C=C2\C(=O)Nc3cc(Cl)ccc32)cc1)Nc1ccc(Cl)cc1`, the growth in the experiment on NCI-H23 lung was 79.9%; in the experiment with NCI-H226 lung it was 79.1%; with NCI-H322M lung, 74.4%; in the experiment with HOP-62 NSCLC, 76.7%; with NCI-H460 lung, 73.4%; in the experiment on HOP-92 NSCLC, 90.8%. The growth with NCI-H522 lung was 45.7%; in the experiment with A549/ATCC NSCLC, 68.8%; in the experiment on 786-0 renal, 90.7%; in the experiment on COLO 205 colon, 81.3%; in the experiment with DU-145 prostate, 85.9%; with K-562 leukemia, 32.8%. In addition, the growth with MALME-3M melanoma was 98.7%; in the experiment on MDA-MB-231 breast it was 82.8%; in the experiment on RXF 393 renal, 76.4%; with SF-268 CNS it was 72.6%; in the experiment with SF-295 CNS, 66%; in the experiment with SF-539 CNS, 66.8%. Moreover, the growth is 78.4% in the experiment with UACC-257 melanoma and 22.1% in the experiment on M14 melanoma.
Turning to `CCCCCC[n+]1ccc(SCC(=O)n2ccc3ccccc32)c2ccccc21`, the growth was 63.8% in the experiment with NCI-H23 lung; 79.5% with NCI-H226 lung; 94% in the experiment on NCI-H322M lung; 90.2% in the experiment on HOP-62 NSCLC; 99.5% with NCI-H460 lung; 81.2% in the experiment on HOP-92 NSCLC. Also, the growth is 73.5% in the experiment with NCI-H522 lung; 101% in the experiment on A549/ATCC NSCLC; 102% in the experiment with 786-0 renal; 99.4% in the experiment on COLO 205 colon; 94.1% with DU-145 prostate; 51.7% in the experiment on K-562 leukemia. The growth in the experiment with MALME-3M melanoma was 91.4%; with MDA-MB-231 breast, 89.5%; with RXF 393 renal, 113%; with SF-268 CNS, 101%; in the experiment on SF-295 CNS it was 82.2%; in the experiment on SF-539 CNS, 96.3%. Further, the growth was 100% in the experiment on UACC-257 melanoma and 89% in the experiment on M14 melanoma.
`CCc1cc(OC(=O)N2CCN(CCC(C)(COC(C)(C)C)COC(C)(C)C)CC2)ccc1Nc1cc(-c2ccc(-n3cccn3)cc2)[nH]n1`: the growth is 83.9% in the experiment on NCI-H23 lung; 67.1% with NCI-H226 lung; 101% in the experiment on NCI-H322M lung; 91.7% with HOP-62 NSCLC; 74.4% with NCI-H460 lung; 73.1% in the experiment with HOP-92 NSCLC. The growth with NCI-H522 lung is 80.7%; with A549/ATCC NSCLC, 81.1%; with 786-0 renal, 85.8%; in the experiment on COLO 205 colon, 80.8%; in the experiment on DU-145 prostate, 84%; in the experiment on K-562 leukemia it was 52.1%. The growth in the experiment on MALME-3M melanoma was 89.7%; in the experiment with MDA-MB-231 breast it was 83.5%; with RXF 393 renal, 41%; in the experiment on SF-268 CNS, 73.8%; with SF-295 CNS, 85.1%; in the experiment with SF-539 CNS, 88.8%. The figures for the growth in the experiment on UACC-257 melanoma and in the experiment with M14 melanoma were 92.9% and 97.6%, respectively.
On to `C[C@@H]1OCC2(CCN(c3cnc(C(=O)Nc4cc(F)cc5cccnc45)cn3)CC2)[C@@H]1N`, for which the growth is 82.2% in the experiment on NCI-H23 lung; 78.6% with NCI-H226 lung; 85.3% in the experiment on NCI-H322M lung; 83.8% in the experiment on HOP-62 NSCLC; 93.5% in the experiment on NCI-H460 lung; 45.7% in the experiment with HOP-92 NSCLC. The growth is 34.8% in the experiment with NCI-H522 lung; 82.2% in the experiment with A549/ATCC NSCLC; 71.3% in the experiment with 786-0 renal; 9.27% (active) in the experiment with COLO 205 colon; 77% with DU-145 prostate; 8.84% (active) in the experiment with K-562 leukemia. The growth with MALME-3M melanoma is 53.1%; in the experiment on MDA-MB-231 breast, 38.9%; with RXF 393 renal, 65.4%; in the experiment with SF-268 CNS it was 78.9%; in the experiment on SF-295 CNS it was 90.8%; with SF-539 CNS, 71.7%. The growth was 102% in the experiment with UACC-257 melanoma and 81.5% with M14 melanoma.
